Measured values from PubChem BioAssay AID1851 (National Center for Advancing Translational Sciences (NCATS), 2009).
Hit rate of the full screen: of about 16,000 compounds, about 5,700 (36%) were called active. Inconclusive results (about 24%) are left out. This is one part of the list. A number with no mark means an inactive call. Calls come from the whole dose curve; as a rule, active = well fitted curve in the direction sought with a large enough effect; inconclusive = small, poorly fitted or top-dose-only effect, or effect the other way; inactive = no such curve, though single readings can be large or run the other way.
% is set by controls: 0 for no effect and ±100 for the full control effect.

These compounds were tested against Cytochrome P450 1A2 (Homo sapiens) (UniProt P05177) (assay: Cytochrome panel assay with activity outcomes). Conditions: recombinant CYP, pro-luciferin dealkylation, luminescence, p450-cyp1a2; series mostly up to 57.1 µM; activity, negative = inhibition: at the top concentration.
Cytochrome P450 1A2 (Homo sapiens), sequence (P05177 whole entry, looked up): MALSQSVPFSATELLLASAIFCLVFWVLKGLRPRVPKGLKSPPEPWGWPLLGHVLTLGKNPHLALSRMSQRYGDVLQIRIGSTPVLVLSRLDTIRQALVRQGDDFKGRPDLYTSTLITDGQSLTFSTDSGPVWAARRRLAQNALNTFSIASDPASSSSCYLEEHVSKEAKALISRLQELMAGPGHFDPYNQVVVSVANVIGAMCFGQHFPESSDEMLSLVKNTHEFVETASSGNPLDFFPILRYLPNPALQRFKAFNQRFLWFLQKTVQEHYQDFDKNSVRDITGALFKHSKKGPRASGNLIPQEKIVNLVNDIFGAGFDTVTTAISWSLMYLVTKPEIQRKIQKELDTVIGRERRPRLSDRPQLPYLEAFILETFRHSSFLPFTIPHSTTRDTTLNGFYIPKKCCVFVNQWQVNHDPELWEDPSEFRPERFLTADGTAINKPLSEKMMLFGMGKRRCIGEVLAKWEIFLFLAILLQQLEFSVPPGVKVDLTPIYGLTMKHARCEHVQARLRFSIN
`O=S(=O)(C[C@H](O)C(Cl)(Cl)Cl)NNc1ccccc1` was tested, and the activity, negative = inhibition was 0.811% [at 2.29 µM].
`C#CCCCO/N=C1/[C@H]2O[C@@H]2[C@@H](O)[C@H]2[C@H]1CCn1c(=O)n(Cc3cc4c(cc3Cl)OCO4)c(=O)n12` was tested, and the activity, negative = inhibition was 1.39% [at 11.4 µM].
In the case of `COc1ccc(S(=O)(=O)N2CCC(N3CCCCC3)CC2)cc1`, the “activity, negative = inhibition” value is reported as 8.73%.
In the case of `CCOC(=O)c1cc2c(C)n(-c3ccc(C)cc3)c(C)c2ccc1=O`, the AC50 is reported as 12600 nM (active).
With `Cc1ccc(NCCC(=O)c2ccc(Cl)cc2)cc1C` the AC50 was 631 nM (active).
In the case of `CC(C)OCCCN1CN(S(=O)(=O)c2cccc(Cl)c2)c2nc3ccccc3nc21`, the AC50 is reported as 14100 nM (active).
For `COC(=O)N1CCC2(CC1)CN(c1ccccc1)C2`, the “activity, negative = inhibition” value was -5.68%.
Work on `c1c[nH]c(CN2CCN(Cc3ncc[nH]3)CC2)n1` yielded an activity, negative = inhibition of 0.981% [at 11.4 µM].
With `Cc1cc(C)n(-c2ccc(C(=O)Nc3cc(C(F)(F)F)ccc3N3CCOCC3)cc2)n1` the “activity, negative = inhibition” value was -18%.
`CC(=O)N=c1sccn1CC(=O)c1ccc([N+](=O)[O-])cc1` was tested, and the AC50 was 22400 nM (active).
With `COc1ccc(OCCNS(=O)(=O)c2ccc3oc4ccccc4c3c2)cc1` the AC50 was 2820 nM (active).
For `COc1ccc2[nH]cc(CCNc3ccnc(-c4cccnc4)n3)c2c1`, the AC50 was 251 nM (active).
`CN1CCN(c2ncc3nc(-c4cccc(C#N)c4)c(=O)n(Cc4ccc(F)cc4)c3n2)CC1` was tested, and the “activity, negative = inhibition” value was -15.5%.
`Clc1ccccc1-c1nc(-c2ccncc2)no1` was tested, and the AC50 was 79.4 nM (active).
`Cc1nc(SCC(=O)c2ccc(Cl)s2)c2oc3ccccc3c2n1` was tested, and the AC50 was 141 nM (active).
In the case of `COC(=O)N1CCC2(CCCN(C(=O)Nc3cccc(F)c3)C2)CC1`, the “activity, negative = inhibition” value is reported as 14%.
With `CCCC(=O)NNC(=O)Nc1ccccc1` the “activity, negative = inhibition” value was -5.14%.
In the case of `COCCN1C(=O)c2ccccc2C(C(=O)Nc2ccc3c(c2)OCCO3)C1c1ccc(F)cc1` (stereo not drawn), the “activity, negative = inhibition” value is reported as -3.22%.
For `O=c1[nH]c(=S)[nH]c2c1CN(CCCN1CCOCC1)CN2`, the activity, negative = inhibition was -13.5% [at 2.29 µM].
In the case of `CC(=O)SCC[N+](C)(C)C`, the “activity, negative = inhibition” value is reported as -12.4%.
`COc1ccc(CCN(C)CCc2ccc(OC)c(OC)c2)cc1OC` was tested, and the “activity, negative = inhibition” value was -18.9%.
In the case of `O=C(Nc1cc(Sc2ccccn2)cc([N+](=O)[O-])c1)c1ccc(Cl)cc1`, the AC50 is reported as 2510 nM (active).
`CCCC1CCC(c2ccc(C(N)=O)cc2)CC1` (stereo not drawn) was tested, and the “activity, negative = inhibition” value was 8.51%.
For `COc1cc(N=C(N)N=C(N)N)c2ncccc2c1`, the AC50 was 398 nM (active).
`Brc1ccc2cccnc2c1` was tested, and the AC50 was 2510 nM (active).
For `O=[N+]([O-])c1cccc2c[nH]nc12`, the AC50 was 2510 nM (active).
With `S=c1[nH]c2cc(Cl)ccc2s1` the AC50 was 2000 nM (active).
With `O=C(NNC(=O)c1cc(-c2ccc(Cl)c(Cl)c2)nc2ccccc12)Nc1ccccc1` the AC50 was 3550 nM (active).
In the case of `O=C(Nc1cccc(F)c1)N1CC2(CCN(S(=O)(=O)c3ccccc3)CC2)C1`, the “activity, negative = inhibition” value is reported as -28.7%.
With `CN(C(=S)Nc1ccccc1F)C1(c2ccccc2Cl)CCCCC1=O` (stereo not drawn) the “activity, negative = inhibition” value was -2.66%.
`CC(C)[C@H](NC(=O)OC(C)(C)C)[C@@H](O)CC(=O)OC(C)(C)C` gave an activity, negative = inhibition of -7.19% [at 11.4 µM].
In the case of `CCOC(=O)c1ccc(NC(=O)C2(c3ccc(OC)cc3)CCOCC2)cc1`, the “activity, negative = inhibition” value is reported as -4.73%.
With `O=C(/C=C/c1cccc([N+](=O)[O-])c1)NCCN1CCOCC1` the “activity, negative = inhibition” value was 5.84%.
In the case of `COc1ncc2nc(-c3ccc(F)cc3)c(=O)n(Cc3ccc(F)cc3)c2n1`, the AC50 is reported as 1580 nM (active).
For `COc1cc2nc(N3CCN(C(=O)[C@@H]4CCCO4)CC3)nc(N)c2cc1OC`, the activity, negative = inhibition was -9.14% [at 25.6 µM].
With `N=C1[C@@H](O)[C@]2(I)c3ccccc3N3C(=N)[C@H](O)[C@@H]4c5ccccc5N1[C@@H]4[C@@H]32` the AC50 was 2510 nM (active).
With `CN(C)CCN(Cc1cccs1)c1ccccn1` the “activity, negative = inhibition” value was -19.1%.
With `COC(=O)N1CCC2(CC1)CCN(C(c1ccccc1)c1ccccc1)CC2` the “activity, negative = inhibition” value was 1.02%.
In the case of `CN1CCc2c(c3c(n2C)CCN(C)[C@H]3c2ccccc2F)[C@@H]1c1ccccc1F`, the “activity, negative = inhibition” value is reported as 10.4%.
With `C=CCN(CC=C)C(=O)C(=O)c1cc(C)n(-c2ccc([N+](=O)[O-])cc2)c1C` the “activity, negative = inhibition” value was -5.98%.
`O=c1c2cc(Br)ccc2[nH]c(=S)n1Cc1cccnc1` was tested, and the AC50 was 251 nM (active).
For `O=C(Cc1csc(Nc2nc(=S)[nH]c3ccccc23)n1)NCc1cccc(Cl)c1`, the AC50 was 4470 nM (active).
With `COc1ccccc1OCCn1cc(C(=O)c2ccco2)c2ccccc21` the AC50 was 2510 nM (active).
With `Cc1ccc(S(=O)(=O)NNc2ccccc2)cc1` the AC50 was 2820 nM (active).
For `CCOC(=O)Cn1c(-c2ccccc2)nc2ccccc2c1=O`, the AC50 was 447 nM (active).
With `COC(=O)c1ccccc1NC(=O)c1cc2nc(C3CC3)cc(C(F)(F)F)n2n1` the AC50 was 1580 nM (active).
In the case of `COc1ccc(S(=O)(=O)N2CC3CCCN3c3ccc(C(F)(F)F)cc32)cc1` (stereo not drawn), the AC50 is reported as 12600 nM (active).
`c1ccc(-c2nc(N3CCCCCC3)nc(-n3ccnc3)n2)cc1` was tested, and the AC50 was 1260 nM (active).
Compound `C[C@]12CC[C@H]3c4ccc(O)cc4CC[C@@H]3[C@H]1C/C(=N/O)[C@H]2O` has an activity, negative = inhibition of -12.7% [at 11.4 µM].
For `Nc1c(-c2ccccc2)cnn1-c1cccc([N+](=O)[O-])c1`, the AC50 was 3550 nM (active).
With `Cc1ccsc1-c1nc(-c2ccccc2)c(-c2ccccc2)[nH]1` the AC50 was 1120 nM (active).
In the case of `Cn1cccc1C(=O)N1CCC[C@@]2(CCN(Cc3nccs3)C2)C1`, the “activity, negative = inhibition” value is reported as -7.87%.
In the case of `CC(=O)Nc1ccc(C(=O)NNC(=O)CCc2ccccc2)cc1`, the “activity, negative = inhibition” value is reported as -1.45%.
In the case of `COC(=O)N1CCC2(CCN(C(=O)Nc3cccc(F)c3)CC2)CC1`, the AC50 is reported as 12600 nM (active).
With `Cc1ccc(Cl)c(Nc2ccccc2C(=O)O)c1Cl` the “activity, negative = inhibition” value was -11.5%.
For `Nn1nnc2ccccc21`, the AC50 was 12600 nM (active).
With `COc1ncc2nc(C)c(=O)n(CCc3ccccc3)c2n1` the AC50 was 2000 nM (active).
With `CC(C)NC(=O)N1CCC2(CC1)CCN(S(C)(=O)=O)CC2` the “activity, negative = inhibition” value was -8.96%.
In the case of `NC(N)=NC(N)=Nc1ccc(S(=O)(=O)O)cc1`, the activity, negative = inhibition is reported as -8.09% [at 11.4 µM].
For `Cc1ccc2c(c1)N[C@H](c1ccc(C(=O)O)cc1)c1cccn1-2`, the AC50 was 794 nM (active).
In the case of `Cc1ccc(NC(=O)C2CCN(S(=O)(=O)c3c(C)n[nH]c3C)CC2)nc1`, the “activity, negative = inhibition” value is reported as -28.3%.
`COc1ccc(-c2cc(C3CCN(c4cc(Cl)nc(N)n4)CC3)[nH]n2)cc1` was tested, and the AC50 was 15800 nM (active).
Compound `C/C(CCN1CCCc2nc(C)c(C)cc21)=N\OC[C@@H](C)[C@H](OCc1ccccc1)C(C)C` has an activity, negative = inhibition of -3.05% [at 11.4 µM].
